Source: PubChem BioAssay
This is a sample that favours compounds with a hit; in the whole collection about 11% have one here.
USP17 block: inhibitors of human USP17 deubiquitinase; purified USP17, Ub-rhodamine cleavage fluorescence, 3 h; inhibition, % at 50 µM; actives 6.5% (n = 47,000)
USP30 block: inhibitors of human USP30 deubiquitinase. AID 1645860, 2021. purified USP30, Ub-rhodamine cleavage fluorescence. actives 5.3% (n = 47,000). inhibition, % at 25 µM. Ubiquitin carboxyl-terminal hydrolase 30 (Homo sapiens), Q70CQ3
USP28 block: inhibitors of human USP28 deubiquitinase. Ubiquitin carboxyl-terminal hydrolase 28 (Homo sapiens), Q96RU2. purified USP28, Ub-rhodamine cleavage fluorescence, 30 min. inhibition, % at 25 µM. actives 3% (n = 47,000)
Target sequence (Q96RU2 whole entry, looked up): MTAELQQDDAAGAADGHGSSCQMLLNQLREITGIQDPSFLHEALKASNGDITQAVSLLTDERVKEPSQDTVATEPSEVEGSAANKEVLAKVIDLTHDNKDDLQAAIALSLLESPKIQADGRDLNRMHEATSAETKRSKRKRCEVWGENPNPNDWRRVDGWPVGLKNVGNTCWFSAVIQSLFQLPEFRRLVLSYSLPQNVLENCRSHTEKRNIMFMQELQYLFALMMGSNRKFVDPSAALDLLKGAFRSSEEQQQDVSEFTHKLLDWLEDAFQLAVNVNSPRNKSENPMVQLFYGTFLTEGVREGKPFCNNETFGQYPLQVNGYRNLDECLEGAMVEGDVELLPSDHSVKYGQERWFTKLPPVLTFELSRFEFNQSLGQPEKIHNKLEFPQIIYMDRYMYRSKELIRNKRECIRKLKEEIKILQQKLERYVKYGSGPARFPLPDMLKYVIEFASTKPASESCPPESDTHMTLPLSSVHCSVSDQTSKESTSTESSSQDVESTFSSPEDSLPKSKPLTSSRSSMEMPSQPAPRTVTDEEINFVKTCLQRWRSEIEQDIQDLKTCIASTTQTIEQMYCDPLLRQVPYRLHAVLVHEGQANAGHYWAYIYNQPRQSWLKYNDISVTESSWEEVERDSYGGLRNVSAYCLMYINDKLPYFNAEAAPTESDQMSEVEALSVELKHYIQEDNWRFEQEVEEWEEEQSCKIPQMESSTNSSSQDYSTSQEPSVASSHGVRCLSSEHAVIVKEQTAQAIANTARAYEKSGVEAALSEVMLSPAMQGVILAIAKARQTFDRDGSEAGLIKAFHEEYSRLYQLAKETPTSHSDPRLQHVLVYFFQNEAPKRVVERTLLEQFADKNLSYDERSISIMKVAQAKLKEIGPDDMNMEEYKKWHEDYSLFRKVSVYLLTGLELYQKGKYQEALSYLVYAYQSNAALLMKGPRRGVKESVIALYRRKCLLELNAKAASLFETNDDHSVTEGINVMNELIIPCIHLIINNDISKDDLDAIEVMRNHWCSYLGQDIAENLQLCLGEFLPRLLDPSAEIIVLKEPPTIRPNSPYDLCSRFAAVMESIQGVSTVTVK
Hits are given with their value; . = inactive; / = no result shown. Rule as the data show it: active = inhibition above about 30%; inactive = the rest.

SMILES	USP17 block	USP30 block	USP28 block
Cc1ccc(N2C(=O)N(CC(=O)Nc3ccc4c(c3)OCCO4)C(=O)C2C)cc1 (stereo unspecified)	.	.	.
O=C(NCCCc1nc2ccccc2n1CCC1CCCCC1)c1ccco1	.	.	.
Cc1ccc(S(=O)(=O)N(Cc2ccco2)Cc2cc3ccccc3[nH]c2=O)cc1	.	.	.
Cn1nc(-c2nc(-c3ccccc3)no2)c2c1CCN(C(=O)C1(c3ccccc3)CC1)C2	.	.	.
Nc1c(-c2ccc(Cl)cc2)cnc2nc(Sc3ncc(C(F)(F)F)cc3Cl)nn12	.	33	.
CCOC(=O)N1CCN(C(=O)C2CN(C(=O)c3ccc4c(c3)OCO4)C2)CC1	.	.	.
COc1ccc(N2CCN(c3ccc(Cl)cc3[N+](=O)[O-])CC2)cc1	.	.	.
CN(CCC(=O)Nc1ccccc1F)Cc1ccccc1	.	.	.
Cc1ccc(CNC(=O)CCC2=NS(=O)(=O)c3ccccc3N2)cc1	.	.	.
O=S(=O)(NCc1ccccn1)c1ccc(-c2cc(C(F)(F)F)on2)s1	.	.	.
Cc1ccc(C(=O)N2CCc3cc(-c4nc(NC(=O)CN5CCCCC5)sc4C)ccc32)cc1	.	.	.
O=C(CCc1ccccc1)Nc1cc(F)c2nc(N3CCOCC3)ccc2c1	.	.	.
C=C(NC(=O)C(=C)NC(=O)c1csc(-c2ccc3c(n2)-c2csc(n2)-c2csc(n2)C(C(C)C2CO2)NC(=O)C(Cc2ccc(O)cc2)NC(=O)c2csc(n2)C(C(O)c2ccccc2)NC(=O)c2nc(sc2C)C(CC(N)=O)NC(=O)c2csc-3n2)n1)C(=O)O (stereo unspecified)	68	.	.
COc1ccc(NS(=O)(=O)c2ccc(C(=O)Nc3cccc(C(C)=O)c3)cc2)cc1	46	.	.
O=S(=O)(c1ccc2c(c1)CCCC2)N1CCN(c2nnnn2-c2ccccc2)CC1	.	.	.
CCc1ccc(-n2ccc(=O)c(-c3nc(-c4cccc(F)c4)no3)n2)cc1	/	.	.
O=C(NCc1ccccc1Cl)c1cccc(Nc2nc3ccccc3n3nnnc23)c1	.	.	.
Cc1ccc(-c2cc(C#N)c(=O)n(Cc3ccc(F)cc3)c2)cc1	41	.	.
COc1ccc(OC)c(NC(=O)CNC(=O)c2cc3c(OC)cccc3[nH]2)c1	64	.	.
O=C(Cn1c(=O)n(CC(=O)NC2CCCC2)c(=O)c2ccccc21)Nc1cc(Cl)ccc1Cl	43	65	34
Cc1ccc(C(=O)Nc2ccc(S(=O)(=O)N3CCCC3)cc2)cc1Br	.	45	78
Cc1sc(NC(=O)CN2CCCC2)nc1-c1ccc2c(c1)CCN2C(=O)c1cccc(F)c1	.	34.9	.
Fc1cccc(Oc2nc(CN3CCOCC3)nc3sc4c(c23)CCCC4)c1	.	.	.
COc1ccc(-c2nc(NC(=O)c3nc(Cl)ccc3Cl)sc2C)cc1	.	.	.
Cc1cc(-c2ccc(S(=O)(=O)NCc3ccccc3C)s2)on1	35	37	.
SMILES	USP17 block	USP30 block	USP28 block
Cc1ccc(S(=O)(=O)Nc2ccc(OCc3ccccc3)cc2)c(C)c1	.	.	.
O=C(OCCOc1ccccc1)c1ccc(-c2ccccc2)cc1	.	.	.
CC(=O)Nc1ccc(O)c(-c2nc3cc(C)ccc3o2)c1	51	.	.
Cc1c2oc3c(C)ccc(C(=O)NC4C(=O)N[C@@H](C(C)C)C(=O)N5CCCC5C(=O)N(C)CC(=O)N(C)C(C(C)C)C(=O)OC4C)c3nc-2c(C(=O)NC2C(=O)N[C@H](C(C)C)C(=O)N3CCCC3C(=O)N(C)CC(=O)N(C)C(C(C)C)C(=O)OC2C)c(N)c1=O (stereo partly specified)	62	.	.
COc1cccc(-c2cc(C(=O)N3CCC4(CC3)OCCO4)[nH]n2)c1	.	.	.
COc1ccc(CNC(=O)c2cccc(-c3cnc(N4CCCC4)nc3)c2)cc1	45	49	.
Cc1ccccc1NC(=O)CCN1C(=O)c2cccnc2Sc2ccccc21	.	38	.
COc1ccc(CC(=O)Nc2cccn3c(C)nnc23)c(Cl)c1	.	.	.
CC(C)n1c(=O)n(CC(=O)c2ccccc2)c2c(C(N)=O)nc(-c3ccco3)nc21	.	.	.
Cc1cccc(Nc2ccc(NCCNC(=O)Nc3ccccc3F)nn2)n1	.	/	/
Cc1cnc(-c2cnc(C3CCCN3C(=O)c3ccccc3)cn2)[nH]1 (stereo unspecified)	.	.	.
Cc1nc(-c2ccnn2C(C)C)cc(C2CCN(C(=O)C(C)(C)C)CC2)n1	.	.	.
O=C(Cc1cccc2ccccc12)Nc1ccc2c(c1)NC(=O)CO2	.	30	50
Nc1c(-c2nc3ccccc3[nH]2)c2nc3ccccc3nc2n1Cc1cccc(Cl)c1	46	.	36
COc1ccccc1CNC(=O)c1cccc2cccnc12	.	.	.
Cc1ccc(NC(=O)C(Cc2ccccc2)N2CCS(=O)(=O)CC2)cc1C (stereo unspecified)	.	.	.
CCn1c(=O)c(C(=O)NCc2ccccc2C)nc2cccnc21	.	.	.
Cc1ccc(NC(=O)CCc2ccc3nc[nH]c3c2)cc1F	.	.	35
Cc1cc(-c2ccc(S(=O)(=O)NC3CC3)s2)on1	.	.	.
Cc1ncsc1CN1CCCC(c2cnc(Nc3cnccn3)cn2)C1 (stereo unspecified)	.	.	.
CC(C)CCn1c(=O)c2ccccc2n2c(CCC(=O)NC3CCCCCC3)nnc12	41	50	.
COC(=O)c1cccc(Nc2c(-c3ccc(OC)cc3)nc3cnccn23)c1	.	.	.
CN1CC[C@@H]2Oc3ccccc3S(=O)(=O)N(Cc3ccccc3)[C@H]2CC1	.	.	.
CSc1nc(Cc2ccc(Cl)cc2)nc2ccccc12	.	.	56
O=C(Cc1ccccc1)NCc1noc(-c2ccc(F)cc2)n1	/	.	.
SMILES	USP17 block	USP30 block	USP28 block
CCOC(=O)C1CCCN(Cc2nc3ccc([N+](=O)[O-])cc3c(=O)n2-c2ccccc2F)C1 (stereo unspecified)	.	.	.
Cn1c(CNS(=O)(=O)c2ccc(Br)cc2)nnc1SCc1ccc(Cl)c(Cl)c1	.	35.4	40.8
O=C(Nc1ccc(F)cc1)Nc1ccc2ccccc2n1	.	31	.
Cn1nc(-c2ccccc2)c(CO)c1Sc1ccccc1Cl	49	.	.
CSc1nc(C)c2c(n1)N(c1ccc(C(C)C)cc1)CC2	41	.	.
Cc1nn(-c2ccccc2)c2c1c(-c1ccccc1)cc(=O)n2CC(=O)N1CCOCC1	.	.	.
N#Cc1ccccc1CN1CCC2(Cc3ccccc3CNC2=O)C1 (stereo unspecified)	.	.	.
CCOc1ccccc1NC(=O)c1cc(C(=O)OCCOC)c(C)[nH]c1=O	.	.	.
CC(=O)N1CCN(c2cc(N3CCOCC3)nc(C)n2)CC1	.	/	/
CNc1cnc(CC2CCCN(C(=O)c3cn(C)nc3C)CC2)cn1 (stereo unspecified)	.	.	.
Cc1ccc(-c2nnc(NC(=O)c3ccco3)o2)cc1C	.	.	48.5
Cc1cc(OCC(=O)Nc2cccc(C(N)=O)c2)ccc1Cl	.	.	.
Cc1ccc2cc(CCC(=O)N3CCCC3)c(=O)[nH]c2c1	.	.	.
O=S1(=O)[C@@H]2CCN(Cc3ccccc3)CC[C@@H]2CN1Cc1ccc(Cl)cc1	.	.	.
COc1ccc2nc(N(Cc3ccncc3)C(=O)c3ccc(C)cc3)sc2c1	.	.	.
